PubChem BioAssay (NCI)
The panel holds about 79,000 compounds, 15% with a hit somewhere; the sample as a whole holds those more often. A number with no mark means an inactive call. Activity calls are given as the source filed them. Cut-off read from the data, not from the text of the source: active = growth inhibition above about 70%; inactive = the rest.

Assays:
[1] = NCI Yeast Anticancer Drug Screen. Data for the rad50 strain (AID 155);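 note: 0% = growth of vehicle-only cultures of the same strain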; settings: S. cerevisiae rad50 strain growth inhibition; at 50.0 µM; hits give high values
In short: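 Growth of the mutant yeast was measured after compound exposure and referenced to vehicle-treated cultures.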

[2] = NCI Yeast Anticancer Drug Screen. Data for the mec2-1 strain (AID 157); settings: S. cerevisiae mec2-1 strain, at 50.0 µM, hits give high values
In short: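 Strain: mec2-1 (DNA repair/cell cycle alteration). Compound exposure, then growth measured; inhibition expressed relative to vehicle.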

[3] = NCI Yeast Anticancer Drug Screen. Data for the sgs1 mgt1 strain (AID 161);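 note: 0% = growth of cultures given vehicle only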; settings: S. cerevisiae sgs1 mgt1 strain, at 50.0 µM, hits give high values
In short: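 Test agents were incubated with a DNA-repair-mutant yeast strain. Growth was then read and compared against vehicle-treated controls.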

[4] = NCI Yeast Anticancer Drug Screen. Data for the cln2 rad14 strain (AID 165);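 note: 0% = growth equal to vehicle treated cultures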; settings: S. cerevisiae cln2 rad14 strain, at 50.0 µM, hits give high values
In short: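 Compounds are applied to the cln2 rad14 yeast strain, and growth is then compared with that of vehicle-treated cultures to give inhibition.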

[5] = NCI Yeast Anticancer Drug Screen. Data for the bub3 strain (AID 167); settings: S. cerevisiae bub3 mutant strain, at 50.0 µM, hits give high values
In short: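 Whole-cell yeast assay. The mutant strain was incubated with compounds, and growth inhibition was determined by comparison with vehicle-treated cells.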

[6] = NCI Yeast Anticancer Drug Screen. Data for the mlh1 rad18 strain (AID 175); settings: S. cerevisiae mlh1 rad18 strain growth inhibition; at 50.0 µM; hits give high values
In short: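 Read-out is yeast growth inhibition, calculated against vehicle-only controls. The compound was applied to a strain engineered with DNA damage repair alterations.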

Compound | growth inhibition [1] | growth inhibition [2] | growth inhibition [3] | growth inhibition [4] | growth inhibition [5] | growth inhibition [6]
CCOP(=S)(OCC)OP(=S)(OCC)OCC | -44.5% | -50.4% | -40.6% | -13.9% | -28.1% | -42.1%
CCCn1cc2c3c(cccc31)[C@H]1C[C@@H](C)CN(C)[C@@H]1C2 | 49.4% | 45.4% | 41% | 45.1% | 44% | 36.5%
CCC1c2cc(O)c(OC)cc2CCN1C (configuration not stated) | -7.7% | -0.9% | 2.45% | -14.9% | -7.75% | -8%
O=P(O)(Nc1ccccc1)Nc1ccccc1 | 21.7% | 33.4% | 21% | -15.1% | 25.3% | 15.3%
N#C[CH2][Sn]([c]1ccccc1)([c]1ccccc1)[c]1ccccc1 | 98.8% (active) | 98.8% (active) | 99% (active) | 98% (active) | 98.5% (active) | 98.9% (active)
CC(I)C(N)=O (configuration not stated) | -16.6% | -19.7% | -19.5% | -4.15% | -4% | -17%
CC(Nc1c([N+](=O)[O-])ccc(C(=O)NCCN(C)C)c1[N+](=O)[O-])C(=O)Nc1ccc(N(CCCl)CCCl)cc1 (configuration not stated) | -34.6% | -9.75% | 0.75% | 7.35% | -8.05% | -7.75%
S=P12OCCC(CO1)O2 (configuration not stated) | 8.2% | -9.35% | 3.85% | -23.8% | -8.15% | -3.15%
CCC1(CCOc2ccccc2)C(=O)NC(=O)NC1=O | -10.9% | -1.45% | 1.3% | -6.55% | 1.6% | -1.85%
Cc1nccc2c1[nH]c1ccccc12 | 6.5% | 5.7% | -15.4% | -5.65% | 2.5% | 2.3%
COC(=O)C[N+]1(C)C2CCC1CC(O)C2 (configuration not stated) | 1.5% | 2.75% | 0.55% | -23.3% | -17.1% | 9.95%
CCCC/C=C(/C)C1(CC)C(=O)NC(=O)NC1=O | 5.05% | 14.2% | -2% | -28.1% | -7.3% | 4.6%
CCCC(=O)[O-].CCCC(=O)[O-].NCCN.NCCN.[Co+3].[O-][Cl+3]([O-])([O-])[O-] | -18.5% | 19.1% | -5.1% | 23% | -0.45% | -1.75%
Clc1ccc(C(Cl)(Cl)Cl)c(Cl)c1 | 9% | 6.35% | -9.3% | -15.8% | 17.9% | 20.4%
O=c1n(CC2CS2)c2ccccc2n1CC1CS1 (configuration not stated) | 42% | -0.6% | 4.9% | -30.4% | -11.1% | -5.3%
O=C1C(NCC(O)CO)=C(N2CC2)C(=O)C(NCC(O)CO)=C1N1CC1 (configuration not stated) | -0.05% | 7% | 1.15% | 4.55% | 8.8% | 25.6%
CC(=O)C(C)(C)C | 0% | -1.45% | 5.15% | 3% | 3.5% | 24.1%
Nc1c([N+](=O)[O-])cncc1[N+](=O)[O-] | -30.6% | -4.15% | -14.3% | -40.6% | -41.9% | -6.8%
NC(=O)C(Cl)c1ccccc1 (configuration not stated) | -17.2% | -25.9% | -24.8% | -23.6% | -23.9% | -9.15%
CCOP(=O)(O)CP(=O)(O)OCC.CCOP(=O)(O)CP(=O)(O)OCC.[Cr] | -61.8% | -11.4% | -32.2% | -40.5% | 2.7% | -27.2%
CC(Cc1ccc(O)cc1)NCC(O)c1cc(O)cc(O)c1 (configuration not stated) | 9.65% | 13.2% | 6.95% | -8.45% | 16.4% | 6.55%

Compound | growth inhibition [1] | growth inhibition [2] | growth inhibition [3] | growth inhibition [4] | growth inhibition [5] | growth inhibition [6]
CC(C)NCCc1c[nH]c2ccccc12 | 3% | -7.15% | 12.4% | -60% | 13.3% | 1.65%
CC(=O)NCN(C)[N+](=O)[O-] | -9.6% | -4.95% | 8.85% | -11% | -19.8% | -6.5%
NC(CCSCCF)C(=O)O (configuration not stated) | 36.9% | 8.6% | 12.8% | -2.65% | 24.4% | 35%
CCC(=O)OC1(c2ccccc2)CCN(CCC(O)c2ccccc2)CC1C (configuration not stated) | -14.9% | -1.45% | 1.45% | -34.9% | 1.1% | 6.2%
CCOS(=O)(=O)c1ccc(C)cc1 | 13.8% | 8.25% | 3.35% | -0.95% | 8.45% | -5.2%
COc1ccc(CN2CCCN(Cc3ccc(OC)cc3)C2c2ccc(N(CCCl)CCCl)cc2)cc1 | 30.3% | 2.4% | 43.8% | 19.8% | -15.3% | 35.8%
Cc1ccc([P+](=O)O)cc1Cl | -12.1% | -3.75% | -8.55% | -9.25% | 1.65% | -3%
Cc1ccc2c(c1)N(CCCl)c1c(ccc3ccccc13)S2 | -6.55% | -10% | -6.55% | -67.9% | 22.2% | -6.6%
CCC1(CCSC#N)C(=O)NC(=O)NC1=O | -7.55% | -8.6% | 11.2% | -14.9% | -3.3% | 3.85%
CCCCCCCC(=O)O.[Sn] | -2.25% | -7.35% | -9.6% | -45.9% | 12.1% | -19%
CC(C)OP(=S)(Oc1ccc(Cl)cc1Cl)OC(C)C | 20.9% | -11.7% | 31.9% | 8.8% | 21.2% | 8%
O=S(OO)c1cc(Cl)c(O)c(Cl)c1 (configuration not stated) | 3.5% | -24.1% | -1.55% | 7.55% | -10.7% | 3.4%
Cc1ccc(C(=O)CN)cc1 | 10.4% | 0.05% | -1.35% | 4% | 3.45% | -9.5%
COc1cc(-c2ccc(N)c(OC)c2)ccc1N | 26.7% | 7.9% | 20.2% | 5.8% | -2.45% | 30.1%
O=C/C=C/c1ccccc1.[Fe+2].[c-]1[c-][c-][cH-][c-]1.[c-]1[c-][c-][cH-][c-]1 | 4.65% | -48.2% | 1.65% | 7.85% | 11.4% | 0.4%
NC(N)=N/N=C1\C(=O)N(c2cccc([N+](=O)[O-])c2)C(=O)C1C(=O)Nc1cccc([N+](=O)[O-])c1 (configuration not stated) | -17.9% | -22.4% | -17.1% | -29.6% | 1.4% | -14.5%
CNC(=O)c1[nH]cnc1/N=N/N(C)N | 85.2% (active) | 91.8% (active) | 90.5% (active) | 87.9% (active) | 89% (active) | 89.3% (active)
CC([Se])=Nc1ccc(Br)cc1 | 21.6% | 0.8% | -0.2% | -8.9% | -1.45% | 9.1%
N#CC[CH2][Sn]([I])([c]1ccccc1)[c]1ccccc1 | 98.2% (active) | 98.8% (active) | 98% (active) | 98.5% (active) | 98.8% (active) | 98.1% (active)
CCP(c1ccccc1)c1ccccc1 | -0.4% | 12.4% | 13.1% | 0.95% | -40.8% | -12%
COc1ccc(N)cc1OC | -2.15% | 1.35% | -4.8% | -12.2% | 6.7% | -5.4%
